This note sets out measurements from PubChem BioAssay (NCI).

SMILES strings stand for the structures. Several values for one entry are separate records, joined by “and”; a condition that tells them apart may be missing. Identical values can stand only once. This is part of a sample that, as a whole, favours compounds with a hit. Of some 83,000 tested, about 20% had one in any assay.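 Each cell line was grown in a 96-well plate and treated with one concentration of compound for 48 hours. Values below 10 were considered active.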 Unmarked numbers belong to inactive results. Activity calls are given as the source filed them.

The experiment deals with MDA-MB-468 breast. Put plainly: NCI-60 one-dose screen, 48 h (100 = growth as untreated, 0 = no growth, -100 = all killed). Particulars: 10 µM unless noted.
Turning to `O=C(O)C(Cc1ccccc1)N1C(=O)/C(=C/C(Cl)=C/c2ccc([N+](=O)[O-])cc2)SC1=S` (stereo unspecified), the growth is -12.8% (active).

As for `CC(C)NCC(O)COc1ccc(CC(N)=O)cc1` (stereo unspecified), the growth was 102%.

`Cc1cccc(N2C(=O)/C(=C/C(Cl)=C/c3ccc([N+](=O)[O-])cc3)SC2=S)c1C`: the growth is 11.6%.

Consider `CC(=O)c1ccc(Nc2nc(NCCO)nc(Nc3ccc(Cl)cc3)n2)cc1`, for which the growth is 65.7%.

Take `COc1ccc(NC(=O)CSc2nc(C)c(C(C)=O)n2-c2ccc(Cl)cc2)cc1`: the growth was 98.8%.

Take `O=c1cc(C2NCCc3c2[nH]c2ccccc32)c2c(ccc3ccccc32)o1` (stereo unspecified): the growth was 89.9%.

`Nc1c(C(=O)Nc2cccc3ccccc23)sc2nc3c(cc12)CCCC3`: the growth was 35%.

Regarding `COc1ccc(/C=C/C(=O)O)cc1OC`, the growth was 99.5% and 102%.

On to `O=C1N/C(=N/N=C(c2ccccc2)c2ccccc2)S/C1=C\c1ccc(Br)cc1`, for which the growth is 103%.

Take `O=C1/C(=C/c2ccccc2[N+](=O)[O-])Cc2ccccc21`: the growth is -46.2% (active) and -17.9% (active).

Consider `COc1ccc(C(=O)OC2C(OC3C(O)COC(O[C@H]4C[C@H]5[C@@H]6CC=C7C[C@@H](O)CC[C@]7(C)[C@H]6CC[C@]5(C)[C@H]4[C@H](C)C(=O)CCC(C)C)C3OC(=O)C(C)C)OCC(O)C2O)cc1` (stereo partly specified), for which the growth was -2.45% (active).

As to `O=C(Nc1cccc(F)c1)Nc1cccc(Cl)c1`, the growth is 90%.

On to `CC1(n2nnnc2N2CCCN(c3ncccc3N)CC2)CCC1`, for which the growth is 93%.

Take `Nc1nc(N)c2c(n1)NC(c1cccc(Nc3ccnc4cc(C(F)(F)F)ccc34)c1)CC(c1ccc3c(c1)OCO3)=N2` (stereo unspecified): the growth was 58%.

Take `COc1ccc2c(CCCCC(c3ccccc3)c3ccccc3)c3[n+](cc2c1OC)CCc1cc2c(cc1-3)OCO2`: the growth was -75.3% (active).

Turning to `NC1CCC(C(=O)O)CC1` (stereo unspecified), the growth is 99.8% and 107%.

For the molecule `C[C@H]1C(=O)C23CCC1C[C@@]21O[C@@H]2C(C)(C)C=CC(=O)C23COC1=O`, the growth is 102%.

Regarding `O=C(O)c1cn(C2CC2)c2cc(N3CCN(C(=O)CSc4nc(NS(=O)(=O)c5ccccc5)cc(=O)[nH]4)CC3)c(F)cc2c1=O`, the growth is 98.7%.

In the case of `COCCn1cc(-c2nc(-c3cn(CCOC)c4ncccc34)cs2)c2ccccc21`, the growth was -17.4% (active).

Take `COc1cccc(-c2nn(-c3ccccc3)cc2-c2ccnc(N3CCN(C(=O)c4ccccc4)CC3)c2)c1`: the growth is 82.3%.

For the molecule `COc1ccc(C2=Nc3c(N)nc(N)nc3NC(c3cccc(Nc4ccnc5cc(C(F)(F)F)ccc45)c3)C2)cc1` (stereo unspecified), the growth was 46.1%.

With `COc1ccc(OC)c(Nc2nc(-c3c(C)nc4sccn34)cs2)c1`, the growth was 24.5%.

As for `Nn1c(=O)n(-c2cccc(C(F)(F)F)c2)c(=O)c2cc(-c3ccc(F)cc3F)ccc21`, the growth is -5.36% (active).

In the case of `C#CCN(Cc1ccc2nc(N)[nH]c(=O)c2c1)c1ccc(C(=O)NC(CCC(=O)O)C(=O)O)cc1` (stereo unspecified), the growth was 37.7%.

In the case of `O=C(Cc1nc2ccc([N+](=O)[O-])cc2nc1CC(=O)c1ccccc1)c1ccccc1`, the growth is 68.9%.

For `O=C1C(N2CCN(c3ccccc3)CC2)=C(Cl)C(=O)c2ncccc21`, the growth was -62.8% (active).

With `S=c1[nH]nc(-c2cc3ccc2CCc2ccc(cc2)CC3)n1C1CC1`, the growth is 106%.

In the case of `Cn1c(/C=C(\C#N)c2ccccc2)nc2c(N3CCOCC3)nc(Cl)nc21`, the growth was -47.9% (active).

For the molecule `COc1cc(-c2nn(-c3cccc(NC(=O)NCCNS(=O)(=O)c4ccc(Cl)cc4)c3)cc2-c2ccncc2)ccc1Cl`, the growth is -35.8% (active).

For `COc1cc(/C=N\Nc2ccccc2)ccc1OC(=O)c1ccccc1`, the growth is 44.2%.

As for `COC(=O)c1ccc2[nH]c(O)c(C(=Nc3ccc(N(C)C(=O)CN4CCN(C)CC4)cc3)c3ccc([N+](=O)[O-])cc3)c2c1`, the growth is 85.9%.

Consider `C#CCNC(=O)CC[C@@H](C)[C@H]1CC[C@H]2[C@@H]3CC[C@@H]4CC(=O)CC[C@]4(C)[C@H]3CC[C@]12C`, for which the growth was -19.7% [100 µM] (active).

For the molecule `CN(C)c1ccc(/C=C\c2ccnc3ccccc23)cc1`, the growth was 31.2%.

Consider `O=C(N/N=C/c1ccccc1O)c1ccncc1`, for which the growth was 61%.

As to `CCCC(CCC)(C(N)=O)C(=O)O`, the growth was 105%.

Take `O=C1C(Cl)=C(Nc2ccc(S(=O)(=O)c3ccc(NC4=C(Cl)C(=O)c5ccccc5C4=O)cc3)cc2)C(=O)c2ccccc21`: the growth is -60.1% (active).
